High-throughput results: PubChem, National Center for Advancing Translational Sciences (NCATS)
Sampled rows, rich in hits. Any-hit rate of the full collection: about 7.3%.
NPC1 prom act: activators of NPC1 promoter. AID 485313. Potency, µM (highest dose often 9.22 µM), for the others: at the top dose activation, actives largely listed as activators. Huh7 NPC1 promoter luciferase reporter, 24 h. 320,000 tested, 2.4% active; note: % of control where 0% means no effect; nearly all actives have a fitted effect of over 60% in size
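Stably transfected Huh7 (NPC1 promoter→luciferase), 1500 cells/well in Opti-MEM + 10% FBS, 2 h settle, then compound 24 h at 37 °C. Luminescence after 10 min with Amplite reagent.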
SMN2 splice enh: SMN2 splice variant enhancement. HEK293 SMN2-luciferase splicing reporter, luminescence, 30-36 h. Potency, µM (doses to about 46.1 µM), without a hit: top-dose activity change, positive = activation, usual class: activators. 210,000 tested, 2.8% active; note: % of control where 0% means no effect; nearly all actives have a fitted effect of over 55% in size
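HEK293 cells carry an SMN2 minigene-luciferase reporter in which exon 7 inclusion puts luciferase in frame. Cells were seeded at 2000 cells/well, attached for 10-12 hours, then exposed to compounds for 30-36 hours at 37C before ONE-Glo luminescence.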
uPA generation: inhibitors of cell surface uPA generation. cell surface uPA generation assay, qHTS. Potency, µM (doses to about 38.3 µM), inactives show at the highest dose activity change, negative = inhibition, most hits filed as inhibitors. 330,000 tested, 0.31% active; active = well fitted inhibition curve with a large enough effect; inconclusive = small, poorly fitted or top-dose-only effect; inactive = no such curve, though single readings can be large or run the other way; tested in mouse RAW 264.7 cells; note: % is set by controls: 0 for no effect and ±100 for the full control effect; nearly all actives have a fitted effect of over 55% in size
FLuc modulator: firefly luciferase modulation, counter-screen for miR-21 project; Potency, µM (doses to about 57.5 µM), without a hit: at the highest dose activity change, negative = inhibition, actives largely listed as inhibitors; 360,000 tested, 6.9% active; purified FLuc, Km substrates, luminescence inhibition;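 note: plate controls were vehicle for no effect and reference inhibitor for full effect; nearly all actives have a fitted effect of over 55% in size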
Target sequence (P08659 whole entry, looked up): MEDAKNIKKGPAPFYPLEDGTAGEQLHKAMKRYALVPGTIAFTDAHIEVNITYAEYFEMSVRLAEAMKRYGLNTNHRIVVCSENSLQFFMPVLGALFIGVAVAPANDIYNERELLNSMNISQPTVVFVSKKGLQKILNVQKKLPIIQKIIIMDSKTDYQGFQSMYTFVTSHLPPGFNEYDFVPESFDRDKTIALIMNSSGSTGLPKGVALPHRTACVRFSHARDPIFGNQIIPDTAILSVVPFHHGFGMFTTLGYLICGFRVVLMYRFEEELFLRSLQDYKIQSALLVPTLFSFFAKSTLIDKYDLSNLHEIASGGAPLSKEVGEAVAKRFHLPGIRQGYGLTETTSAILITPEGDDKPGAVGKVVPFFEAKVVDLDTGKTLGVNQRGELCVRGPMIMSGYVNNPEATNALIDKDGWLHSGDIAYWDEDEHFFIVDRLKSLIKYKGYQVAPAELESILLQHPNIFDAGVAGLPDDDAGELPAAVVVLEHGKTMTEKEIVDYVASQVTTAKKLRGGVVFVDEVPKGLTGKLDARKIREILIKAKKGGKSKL
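Purified P. pyralis luciferase, 10 nM final, with Km-level 10 uM D-luciferin and 10 uM ATP in 50 mM Tris acetate pH 7.5, 10 mM Mg acetate, 0.01% Tween-20, 0.05% BSA; 6-point qHTS titration about 60 µM downward; luminescence read.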
ELG1 genotox: genotoxicity induction in ELG1-luciferase HEK293T cells; HEK293T ELG1-luciferase reporter, luminescence, 16 h; Potency, µM (doses to about 46 µM), for the others: top-dose activity change, positive = activation, usual class: activators; AID 504466; 330,000 tested, 1.3% active; note: % of control where 0% means no effect; nearly all actives have a fitted effect of over 60% in size
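After overnight (16 hr) compound treatment at 37 °C, ELG1-luciferase HEK293T cells were lysed with ONE-Glo; luminescence quantified 30 min later at room temperature.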
Rab9 promoter act: Rab9 promoter activation. Huh7 Rab9 promoter-luciferase reporter, luminescence, 24 h. Potency, µM (highest dose often 9.22 µM), inactives show at the highest dose activation, negative = inhibition, most hits filed as activators. 320,000 tested, 2.8% active; note: % of control where 0% means no effect; nearly all actives have a fitted effect of over 60% in size
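Quantitative HTS format; Huh7 Rab9-luciferase reporter cells (1500/well) receive compound 2 h post-plating, incubate 24 h at 37 °C, then get luciferase reagent for 10 min before luminescence reading.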
The depositor's hits bear a star; ? = inconclusive; . = not tested or not shown; [ ] = remark or other dose. Unless noted, calls come from the whole dose curve; as a rule, active = well fitted curve in the direction sought with a large enough effect; inconclusive = small, poorly fitted or top-dose-only effect, or another doubt; inactive = no such curve, though single readings can be large; an effect the other way counts as inactive or inconclusive. Potency is the fitted concentration of half-maximal effect.

SMILES | NPC1 prom act | SMN2 splice enh | uPA generation | FLuc modulator | ELG1 genotox | Rab9 promoter act
Nc1nnc(SCC(=O)Nc2ccc(S(=O)(=O)N3CCOCC3)cc2)s1 | -4.5% | 14.4% | . | 3.8% | -2.6% | -5.4%
Cc1cc(=O)oc2cc(NC(=O)c3ccccc3C(=O)O)ccc12 | 2.1% | . | 0.0% | 10.7µM* | -2.6% | -2.0%
COc1cc(C(=O)N2CCN(c3ccc(C)cc3C)CC2)cc(OC)c1OC | -26.9% | ? | 3.16µM* | -0.8% | -0.9% | -25.5%
c1ccc(Nc2nc(-c3ccncc3)cs2)cc1 | -0.2% | ? | 8.4% | ? | 15.2% | 4.3%
N#Cc1ccc(Nc2nn3c(=O)c4ccccc4nc3s2)cc1 | . | . | . | -12.7% | . | .
COc1ccc(-n2nc(C(=O)NCC(=O)N3CC(C)CC(C)C3)c3ccccc3c2=O)cc1 (centres undefined) | -0.7% | . | 2.2% | 19µM* | -22.0% | 1.6%
O=C(COC(=O)c1c(F)cccc1F)c1ccc[nH]1 | 4.1% | . | -1.1% | 16.9µM* | 3.8% | 13.5%
O=C(CC(=O)c1cccc([N+](=O)[O-])c1)Nc1ccccc1Cl | 16.4% | -11.7% | 2.8% | 23.9µM* | 3.4% | 11.9%
COCCNc1c(-c2ccc(OC)cc2)nc2ccc(Cl)cn12 | 17.8% | 21.2% | 2.6% | 10.7µM* | 1.5% | ?
Cc1cc(F)ccc1NC(=O)C1CCCN(C(=O)c2cnn(-c3ccccc3)c2-n2cccc2)C1 (centres undefined) | . | -30.2% | . | -12.1% | . | .
CCOc1ccc(NC(=O)CN2C(=O)NC(C)(c3ccc4c(c3)OCCCO4)C2=O)cc1OCC (centres undefined) | . | . | 6.5% | . | . | .
CCOc1ccc(/C=C/c2nc(C#N)c(NC(C)CC)o2)cc1 (centres undefined) | . | 8.0% | . | 3.7% | . | .
O=c1cc(-c2ccc(C(F)(F)F)cc2)oc2ccccc12 | . | . | 3.5% | . | 0.2% | .
CCOC(=O)c1ccccc1NC(=O)C(=O)Nc1ccc2nc3n(c(=O)c2c1)CCCCC3 | . | 13.3% | . | -2.6% | . | .
CSc1nc2sc3c(c2c(=O)n1-c1ccccc1)CCC(C(C)(C)C)C3 (centres undefined) | . | 3.3% | . | 0.9% | . | .
O=C(c1ccccc1)c1ccc(-c2ccc(O)cc2)cc1 | -2.2% | . | -10.9% | 16.9µM* | ? | 3.16µM*
CCC1=C2CC[C@H]3C(=O)N(c4ccccc4)C(=O)[C@H]3[C@H]2[C@@]2(C)C(=O)N(CC(=O)OC)C(=O)N2C1=O | . | -3.2% | . | . | . | .
CC(OC(=O)c1ccc(NC(=O)CC#N)cc1)C(=O)Nc1nc(-c2ccccc2)cs1 (centres undefined) | 11.0% | . | 1.9% | 2.1% | 23.1µM* | 15.9%
Cc1nccc(-c2cc(-c3ccc(Cl)cc3Cl)no2)n1 | 1.41µM* | . | -6.3% | 2.39µM* | ? | 1.12µM*
CCN1CCN(Cc2ccc(NC(=O)Nc3ccccc3OC)cc2)CC1 | ? | . | ? | 10.7µM* | 18.4µM* | ?
CCCCC(=O)Nc1ccc(N2CCCC2)cc1 | . | . | 14.2% | . | . | .
COc1ccc(-n2nc(C(=O)NCC(=O)N3CCN(C)CC3)c3ccccc3c2=O)cc1 | -2.9% | . | -5.7% | 15.1µM* | 3.5% | -0.3%
CNC(=S)NNC(=O)c1sc(-c2cc(C)on2)nc1C | -4.2% | . | 1.1% | 16.9µM* | 0.8% | -1.2%
CNc1ncc(C(=O)c2ccc(Cl)c(Cl)c2)s1 | 3.55µM* | 23.9% | -4.9% | ? | ? | ?
COc1ccc(/C=N/Nc2cn[nH]c(=O)c2Cl)cc1 | 18.2% | ? | -6.0% | ? | 20.6µM* | 23.8%
SMILES | NPC1 prom act | SMN2 splice enh | uPA generation | FLuc modulator | ELG1 genotox | Rab9 promoter act
Cc1cc(C(=O)CSc2nnc3ccccn23)c(C)n1-c1ccccc1 | ? | -47.1% | -3.6% | 0.19µM* | ? | ?
COc1ccc(-c2cc(C(=O)c3c(N)n(C)c(=O)n(C)c3=O)c3ccccc3n2)cc1 | ? | . | 1.41µM* | 0.379µM* | ? | ?
O=Cc1ccc(N2Cc3ccccc3C2)cc1 | -3.1% | . | -2.1% | 12µM* | ? | 10.6%
CC(C)(C)c1ccc(COc2ccsc2C(=O)O)cc1 | 9.7% | 16.1% | 5.8% | 15.1µM* | 17.6% | ?
CC1=Nc2ccccc2/C1=C/c1sc(=S)n(-c2cccc(C(=O)O)c2)c1O | -0.7% | -10.9% | 4.4% | ? | 1.6% | -0.5%
CN(CCO)Cc1ncccc1O | . | -3.4%[9.22 µM] | . | . | . | .
COc1ccc(-c2cccc(NC(=O)c3ccc4c(c3)OCO4)c2)nn1 | 3.2% | . | -6.6% | 15.1µM* | -16.9% | -7.8%
COc1cc(OC)cc(C(=O)Nc2ccc3nc(N4CCC(C)CC4)cc(C)c3c2)c1 | . | -10.6% | . | -9.0% | . | .
Cc1cc(C(=O)OCc2nc3ccccc3s2)c(C)o1 | . | -2.0% | 11.7% | 19µM* | . | .
CCCC(=O)Nc1sc2c(c1C(=O)Nc1ccccn1)CCCC2 | 1.2% | . | -3.2% | 4.2% | -4.6% | -7.6%
CCCCCc1ccc(-c2ccc(/C=C/C(N)=O)cc2)nc1 | ? | -1.4% | 6.3% | 4.78µM* | 15.6% | ?
CCCn1c(C)nc2c(NC3CCCCC3)nc(C)nc21 | . | -37.6% | . | . | . | .
CCCSc1nnc(NC(=O)c2ccco2)s1 | 29.4% | 11.2µM* | -6.3% | ? | ? | ?
O=C(Cc1ccccc1F)Nc1nc(-c2ccc(F)c(F)c2)cs1 | 3.5% | . | -1.6% | 13.5µM* | -24.0% | ?
COc1ccc(CCNC(=O)CSc2nc3nc(C)c(Cc4ccc(C)cc4)c(C)n3n2)cc1OC | . | . | . | -4.0% | . | .
COc1ccc(N2C(=O)c3ccccc3NC23CCC(C)CC3)cc1 (centres undefined) | 2.51µM* | 10µM* | . | ? | ? | 2.24µM*
CCOC(=O)c1ccc(NC(=O)CSc2nnc(NC(=O)c3ccc(S(=O)(=O)N4CCOCC4)cc3)s2)cc1 | 11.3% | ? | ? | 1.69µM* | 9.1% | 2.7%
O=C(/C=C/c1ccccc1)N1CCC(c2ccccc2)C1 (centres undefined) | 3.16µM* | 11.2µM* | -4.1% | 4.78µM* | 6.51µM* | 1.58µM*
Cc1cc(C(=O)NN=C2CCCCC2)c2ccccc2n1 | -1.4% | -14.4% | 0.9% | 3.7% | -1.2% | -5.9%
CC1=C(C(=O)Nc2ccccc2C)C(c2cccs2)n2nc(SCc3cc(C)ccc3C)nc2N1 (centres undefined) | . | . | . | 0.7% | . | .
COCCCNC(=O)c1cc2cc(S(=O)(=O)N3CCCCC3)ccc2n1C | . | . | . | -6.4% | . | .
COc1ccc(Nc2nnc(SCC(=O)c3cc(C)n(CC4CCCO4)c3C)s2)cc1 (centres undefined) | 8.8% | -26.8% | 2.8% | 3.79µM* | 2.3% | 8.6%
Cc1ccc(NC(=O)Cc2coc3c(C)c(C)ccc23)c(C)c1 | . | 2.6% | . | -0.9% | . | .
CN1CCN(c2ccc(NC(=O)c3ccccc3Br)cc2)CC1 | ? | ? | -6.0% | ? | 14.6µM* | ?
COc1ccc(-c2c(C)c3ccc(OCC(C)=O)cc3oc2=O)cc1 | 2.82µM* | ? | . | 23.9µM* | -5.7% | 2.24µM*
